Design in all cases: species or system human, MV4-11 + K-562 + COLO205 + SK-N-BE2 + OVCAR-8
The test system of test [1] is EPHA2. The conditions noted are these: read-out: apparent Kd, n = 1.
In test [2] the test system is EPHA4. To be noted: read-out: apparent Kd, n = 1.
Test [3] relates to EPHB2. To be noted: read-out: apparent Kd, n = 1.
Test [4] has as its system EPHB4. To be noted: read-out: apparent Kd, n = 1.
Test [5] concerns TGFBR2. The conditions noted are these: read-out: apparent Kd, n = 1.
For test [6], the system named is NQO1. To be noted: read-out: apparent Kd, n = 1.
Test [7] deals with CSNK1D. The conditions noted are these: read-out: apparent Kd, n = 1.
The test system of test [8] is NLK. To be noted: read-out: apparent Kd, n = 1.
The test system of test [9] is MAP2K2. To be noted: read-out: apparent Kd, n = 1.
Test [10] concerns MAPKAPK2. The conditions noted are these: read-out: apparent Kd, n = 1.
The subject of test [11] is MAPK9. The conditions noted are these: read-out: apparent Kd, n = 1.
Test [12] deals with PIK3CD. The conditions noted are these: read-out: apparent Kd, compound concentrations: 100 nM and 1000 nM (sheet 'Samples'), n = 1.
The test system of test [13] is TAOK1. The conditions noted are these: read-out: apparent Kd; compound concentrations:100 nM and 1000 nM (sheet 'Samples'); n = 1.
In test [14] the test system is BUB1. The conditions noted are these: read-out: apparent Kd, n = 1.
The test system of test [15] is MAP2K1. The conditions noted are these: read-out: apparent Kd, compound concentrations: 100 nM and 1000 nM (sheet 'Samples'), n = 1.
For test [16], the system named is PDGFRB. The conditions noted are these: read-out: apparent Kd; compound concentrations: 100 nM and 1000 nM (sheet 'Samples'), CATDS: 3.4418079191200303E-2; n = 1.
Test [17] concerns T1, DJA1.
T1 construct: gene DNAJA1
To be noted: read-out: apparent Kd, compound concentrations: 100 nM and 1000 nM (sheet 'Samples'), n = 1.

Test [18] has as its system MAP4K5. The conditions noted are these: read-out: apparent Kd, n = 1.
Test [19] concerns NQO2. The conditions noted are these: read-out: apparent Kd, n = 1.
Test [20] deals with PDXK. The conditions noted are these: read-out: apparent Kd, n = 1.
Setting [21] is: compound concentrations:100 nM and 1000 nM (sheet 'Samples').

Data on 24 compounds can be found in paper PMC11062922 (Nature Chemical Biology, 2023).

Like-named read-outs stand apart in the source and are kept apart here.

For `Cc1ccc(O)cc1Nc1ccnc2ccc(C(C)(C)C)cc12` [GW856805X], the potency estimated from few doses in [1] (compound concentrations: 100 nM and 1000 nM (sheet 'Samples'), CATDS: 8.0596912814025104E-2) is 0.0185 µM; in test [2] (compound concentrations: 100 nM and 1000 nM (sheet 'Samples'), CATDS: 7.4195620286495498E-2), 0.022 µM; in test [3] (compound concentrations: 100 nM and 1000 nM (sheet 'Samples'), CATDS: 6.5287043089823998E-2), 0.0293 µM; in [4] (compound concentrations: 100 nM and 1000 nM (sheet 'Samples'), CATDS: 0.113366992887299), 0.00972 µM; in [5] (compound concentrations: 100 nM and 1000 nM (sheet 'Samples'), CATDS: 3.9995494154685202E-2) it was 0.13 µM.
With `COc1cc2ncn(-c3cc(OCc4ccncc4)c(C(N)=O)s3)c2cc1OC` [GSK336313A], the potency estimated from few doses in test [6] (setting [21]) was 1.23 µM.
`N#Cc1cccc(Nc2nccc(-c3cnn4ncccc34)n2)c1` [GW778894X]: the values for the potency estimated from few doses in test [7] (setting [21]), in test [8] (setting [21]) and in test [5] (setting [21]) were 0.199 µM, 1.56 µM and 0.0357 µM, respectively.
Regarding `CN1CCN(Cc2ccc(-c3ccc4c(Nc5ccc(Oc6ccccn6)cc5)ccnc4c3)o2)CC1` [GW567140X], the potency estimated from few doses in test [9] (compound concentrations: 100 nM and 1000 nM (sheet 'Samples'), CATDS: 3.1784212717953002E-2) was 2.09 µM.
As to `CS(=O)(=O)Cc1ccc(Nc2nccc(-c3c(-c4cccc(NC(=O)c5c(F)cccc5F)c4)nn4ccccc34)n2)cc1` [GSK323543A], the potency estimated from few doses in test [10] (compound concentrations: 100 nM and 1000 nM (sheet 'Samples'), CATDS: 7.72685747843148E-2) is 0.87 µM.
Regarding `O=S(=O)(CCOCc1ccc(-c2ccc3ncnc(Nc4ccc(OCc5cccc(F)c5)c(Cl)c4)c3c2)o1)c1ccccc1` [GW615311X], the potency estimated from few doses is 2.36 µM in test [11] (compound concentrations: 100 nM and 1000 nM (sheet 'Samples'), CATDS: 2.2235644452826799E-2); 0.176 µM in [12] (CATDS: 0.10575353255485199).
Turning to `O=S(=O)(c1ccc(-c2ccnc3[nH]ccc23)cc1)N1CCCC1` [GSK846226A], the potency estimated from few doses in test [13] was 1.69 µM.
In the case of `CC(C)c1nc(-c2ccc(F)c(NS(=O)(=O)c3c(F)cccc3F)c2)c(-c2ccnc(Nc3ccc(N4CCOCC4)nc3)n2)s1` [GSK1804250A], the potency estimated from few doses in [14] (setting [21]) was 0.553 µM.
`COc1ccc(-c2nc3n(c2-c2ccncc2)CCC3)cc1.COc1ccc(-c2nc3n(c2-c2ccncc2)CCC3)cc1.O=S(=O)(O)O.O=S(=O)(O)O` [SKF-104493-B2]: the potency estimated from few doses is 2.4 µM in [15] (CATDS: 9.8642022165156204E-2); 0.867 µM in test [10] (compound concentrations: 100 nM and 1000 nM (sheet 'Samples'), CATDS: 0.15746092707453499).
`CN1CCN(Cc2ccc(NC(=O)Nc3ccc(N(C)c4ccnc(Nc5ccc(CS(C)(=O)=O)cc5)n4)cc3)cc2)CC1.Cl` [GW827654A]: the potency estimated from few doses in test [16] was 1.86 µM.
Consider `CC(=O)N1CCN(c2ccc(Nc3nccc(-c4sc(C(C)C)nc4-c4cccc(NS(=O)(=O)c5cccc(Cl)c5)c4)n3)cn2)CC1` [GSK1660437A], for which the potency estimated from few doses in test [14] (compound concentrations: 100 nM and 1000 nM (sheet 'Samples'), CATDS: 4.8956093582398198E-2) is 0.873 µM; in test [17] (CATDS: 3.8253703176693299E-2), 1.69 µM.
For the compound `CC(C)c1nc(-c2cccc(NS(=O)(=O)c3c(F)cccc3F)c2F)c(-c2ccnc(Nc3ccc(N4CCOCC4)nc3)n2)s1` [GSK2008607A], in test [14] (compound concentrations: 100 nM and 1000 nM (sheet 'Samples'), CATDS: 2.5044910199505301E-2), the potency estimated from few doses was 0.721 µM.
As to `CC(C)c1nc(-c2cccc(NS(=O)(=O)c3c(F)cccc3F)c2)c(-c2ccnc(Nc3ccc(N4CCOCC4)nc3)n2)s1.Cl` [GSK1723980B], the potency estimated from few doses in test [14] (compound concentrations: 100 nM and 1000 nM (sheet 'Samples'), CATDS: 3.0141053938719398E-2) is 0.191 µM.
For `Cl.Cn1c(=O)c(Cc2ccc(F)cc2F)cc2cnc(NC3CCOCC3)nc21` [RO3308757-001], the potency estimated from few doses is 1.13 µM in test [1] (setting [21]); 0.743 µM in test [2] (setting [21]); 0.364 µM in [3] (setting [21]); 0.268 µM in [4] (setting [21]); 1.03 µM in test [11] (setting [21]); 0.669 µM in test [10] (setting [21]).
For the compound `Nc1ncc(-c2cn[nH]c2)c2scc(-c3ccc4c(c3)CCN4C(=O)Cc3ccccc3)c12` [GSK2593067A], the potency estimated from few doses in test [17] (CATDS: 0.221714333862437) is 0.118 µM; in test [18] (compound concentrations: 100 nM and 1000 nM (sheet 'Samples'), CATDS: 8.2420323237496707E-2), 0.674 µM; in [12] (CATDS: 0.15776824540953199), 0.196 µM.
For `COc1ccc(COc2ccc(Cc3cnc(N)nc3N)cc2OC)cc1` [GW632580X], the potency estimated from few doses in [9] (setting [21]) is 1.63 µM.
As for `Cn1cc(C2=C(c3cn(CCCCCO)c4ccccc34)C(=O)NC2=O)c2ccccc21` [RO0318053-000], the potency estimated from few doses is 0.959 µM in test [19] (compound concentrations: 100 nM and 1000 nM (sheet 'Samples'), CATDS: 9.2585577918862794E-2); 0.0604 µM in [20] (compound concentrations: 100 nM and 1000 nM (sheet 'Samples'), CATDS: 0.25573485461169798).
`Clc1ccc(-c2nn3ncccc3c2-c2ccnc(Nc3ccccc3)n2)cc1` [GW829055X]: the potency estimated from few doses was 1.06 µM in [17] (CATDS: 4.1892877755586803E-2); 0.138 µM in test [15] (CATDS: 0.148171076580532); 1.25 µM in test [9] (compound concentrations: 100 nM and 1000 nM (sheet 'Samples'), CATDS: 3.8918058303858701E-2); 1.05 µM in [6] (compound concentrations: 100 nM and 1000 nM (sheet 'Samples'), CATDS: 4.2030828964441901E-2).
For the compound `COc1cc2ncn(-c3cc(OCc4sccc4Cl)c(C(N)=O)s3)c2cc1OC` [GSK448459A], the potency estimated from few doses in [18] (setting [21]) is 0.0308 µM.
Take `COc1ccc(C2=C(Nc3cccc(O)c3)C(=O)NC2=O)cc1` [SB-390766]: the potency estimated from few doses was 2.21 µM in test [8] (setting [21]) and 2.03 µM in test [5] (setting [21]).
With `COc1ccc(-c2nn3ncccc3c2-c2ccnc(Nc3ccc4c(c3)OCCO4)n2)cc1` [GW827106X], the potency estimated from few doses was 2.43 µM in test [7] (compound concentrations: 100 nM and 1000 nM (sheet 'Samples'), CATDS: 4.1816048723515499E-2); 2.07 µM in test [11] (compound concentrations: 100 nM and 1000 nM (sheet 'Samples'), CATDS: 4.4079434043462103E-2); 1.99 µM in test [8] (compound concentrations: 100 nM and 1000 nM (sheet 'Samples'), CATDS: 4.4703419918465902E-2).
Turning to `Cc1ccc(NC(=O)c2ccc(Cl)cc2)cc1-c1ccc(C(=O)Nc2ccncc2)cc1` [GSK1398467A], in [7] (compound concentrations: 100 nM and 1000 nM (sheet 'Samples'), CATDS: 0.16187565637937301), the potency estimated from few doses was 2.02 µM.
Take `COc1cc(F)c(F)c(F)c1C(=O)c1cnc(NC2CCN(S(C)(=O)=O)CC2)nc1N` [RO4600703-000]: the potency estimated from few doses is 0.426 µM in [19] (setting [21]) and 0.501 µM in test [20] (setting [21]).
On to `CC(=O)Nc1ccc2c(C3=C(c4cn(C)c5ccccc45)C(=O)NC3=O)cn(C)c2c1` [RO0317596-000], for which the potency estimated from few doses in test [19] (compound concentrations: 100 nM and 1000 nM (sheet 'Samples'), CATDS: 0.111698981376187) is 1.59 µM; in [20] (compound concentrations: 100 nM and 1000 nM (sheet 'Samples'), CATDS: 0.18147743783192199), 0.554 µM.
